This is part of a sample that, as a whole, favours compounds with a hit. Of some 83,000 tested, about 20% had one in any assay.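 The test compound was applied at a single concentration to cells in 96-well plates for 48 hours, and percent growth was recorded.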 A number with no mark means an inactive call. Activity calls are given as the source filed them. Rule for the calls: active = growth percent below 10; inactive = the rest.
Columns and labels:
Test in all cases: NCI-60 one-dose screen, 48 h (100 = growth as untreated, 0 = no growth, -100 = all killed)
Settings in all cases: 10 µM unless noted
SN12C renal = tested on: SN12C renal
UO-31 renal = tested on: UO-31 renal
TK-10 renal = tested on: TK-10 renal
ACHN renal = tested on: ACHN renal
CAKI-1 renal = tested on: CAKI-1 renal
A498 renal = tested on: A498 renal
CCRF-CEM leukemia = tested on: CCRF-CEM leukemia
MOLT-4 leukemia = tested on: MOLT-4 leukemia
SR leukemia = tested on: SR leukemia

Structure (SMILES) | growth (SN12C renal) | growth (UO-31 renal) | growth (TK-10 renal) | growth (ACHN renal) | growth (CAKI-1 renal) | growth (A498 renal) | growth (CCRF-CEM leukemia) | growth (MOLT-4 leukemia) | growth (SR leukemia)
Oc1c(CN2CCN(c3ccccc3F)CC2)cc(Br)c2cccnc12 | 8.15% (active) | -69.6% (active) | -84.1% (active) | -30.4% (active) | -17.3% (active) | 88.1% | 1.46% (active) | 5.58% (active) | –
COc1ccc2sc(N(Cc3cccnc3)C(=O)c3ccc(C#N)cc3)nc2c1 | 80% | 75.6% | 96.6% | 91.2% | 91.9% | 89.6% | 72.1% | 57.8% | –
CC(=Nc1ccccc1)C1=C(O)C(Cc2ccc(F)cc2)NC1=O (stereo not given) | 49.1% | 44.3% | 41.9% | 50.9% | 33.6% | 19.3% | 10.7% | 14.5% | –
Clc1ccc(Nc2nnc(-c3ccc4c(c3)OCO4)o2)cc1 | 96.6% | 86.9% | 94.6% | 102% | 98.4% | 97.5% | 100% | 82.7% | –
COc1cc(C(=O)NN=C2c3ccccc3-c3ccccc32)cc(OC)c1OC | 41.6% | 46.5% | 55.5% | 46.4% | 24.6% | 6.68% (active) | 25.5% | 39.3% | –
O=C(Nc1ccc(F)cc1F)c1cc(Cl)ccc1O | 2.94% (active) | -0.334% (active) | 17.4% | 4.87% (active) | -14.7% (active) | -34.4% (active) | 15.4% | 8.79% (active) | –
Cc1cc(Nc2ccc(OCc3ccccc3)cc2)nc2cc(O)ccc12 | 78.2% | 44.9% | 73.4% | 73.8% | 72.3% | 95.8% | 8.27% (active) | 26% | –
O=S(=O)(c1ccc(NC(=S)NC23CC4CC(CC(C4)C2)C3)cc1)N1CCCCC1 | 96.5% | 61.6% | 111% | 93.6% | 61.8% | 78.8% | 13.9% | -14.7% (active) | -21.9% (active)
C1=CC2(C=C1)OC21CCC2(C=CC3(C2)OC3C2CCCCC2)CC1 (stereo not given) | 105% | 96.8% | 113% | 104% | 93.6% | 97.2% | 97.1% | 95.6% | 90.7%
CCOc1ccccc1CN1CCc2nc3cc(C(C)(C)C)[nH]n3c(=O)c2C1 | 104% | 93.4% | 97.6% | 95.4% | 99.9% | 101% | 91.8% | 94.7% | 88.5%
O=[N+]([O-])c1cc2c(ccc3occc32)o1 | 32.4% | 23.4% | 35.7% | 4.13% (active) | -19.7% (active) | -5.92% (active) | 9.79% (active) | 17.1% | 10.9%
Nc1ccc(-c2nc3cc(Oc4ccc(Oc5ccc6[nH]c(-c7ccc(N)cc7)nc6c5)cc4)ccc3[nH]2)cc1 | 90.4% | 97.7% | 112% | 101% | 120% | 91.5% | 100% | 96.8% | 91.9%
COc1ccc(/C=C/C(=O)c2ccc(Nc3nc(NCCO)nc(Nc4ccc(Cl)cc4)n3)cc2)cc1 | 86.6% | 70.8% | 96.2% | 67.7% | 81.4% | 69.2% | 48.8% | 46.3% | 38.4%
O=C(Nc1ccccc1O)c1ccc(Oc2cccc(C(=O)Nc3ccccc3O)c2)cc1 | 15.4% | 5.32% (active) | 28.3% | 15.8% | -0.0411% (active) | 20.5% | -6.44% (active) | -28.5% (active) | -28.6% (active)
O=C(Nc1ccsc1C(=O)NC1CCCCC1)c1ccc(F)cc1 | 98.3% | 94.4% | 114% | 101% | 95.6% | 95.5% | 66.6% | 95.6% | 79.4%
c1ccc2cc3c(Nc4ccc(N5CCOCC5)cc4)ccnc3cc2c1 | 94.5% | 81.2% | 107% | 94.8% | 92.8% | 77.6% | 77.4% | 78.1% | 81.3%
O=C1c2ccc3c4c(ccc(c24)C(=O)N1CCCCO)C(=O)N(CCCCO)C3=O | 72% | 24.4% | 22.5% | 43.9% | 35.4% | 56.2% | 6.38% (active) | 22.5% | 5.37% (active)
CCCCC(O)(c1ccc(Cl)cc1)C(CN1CCOCC1)c1ccc(Cl)cc1 (stereo not given) | 9.55% (active) | 16.1% | 52.9% | 33.2% | 26.5% | 36% | 22.3% | 6.34% (active) | 5.35% (active)
COC(=O)C1=C(C)NC(C)=C(C(=O)OC)C(N2C(=O)CCC2=O)C1 (stereo not given) | 88.7% | 81.9% | 123% | 99% | 92.6% | 109% | 35.3% | 78.1% | 37.3%
O=C(/C=C/c1ccccc1)c1ccc(Nc2nc(NCCO)nc(Nc3ccc(Cl)cc3)n2)cc1 | 94.1% | 66.7% | 98.5% | 74.1% | 79.2% | 88.9% | 60.6% | 74.3% | 23.1%
COc1ccccc1CNC(=O)C1c2ccccc2C(=O)N(CC(C)C)C1c1cccs1 (stereo not given) | 76.6% | 92% | 75.9% | 54.2% | 53.4% | 42.4% | 24% | 27.1% | 17.3%
CCN1CCN(c2cc(C)c3cc(NC(=O)c4ccc(OC)c(OC)c4)ccc3n2)CC1 | 44.7% | 54% | 57.6% | 58.4% | 48.1% | -3.67% (active) | 7.94% (active) | 16.2% | 1.64% (active)
O=c1nc2sc3nc4ccccc4cc3cc-2s1 | 101% | 117% | 131% | 105% | 137% | 94.6% | 127% | 120% | 134%
Nc1nonc1-n1nncc1-c1cccnc1 | 117% | 92.9% | 107% | 105% | 95.1% | 81.9% | 106% | 91.4% | 103%
O=C(NC1CCN(Cc2ccccc2)CC1)c1cc2nc(-c3ccc(Cl)s3)cc(C(F)(F)F)n2n1 | 91.3% | 96.1% | 84.9% | 96.4% | 102% | 98.6% | -21.7% (active) | -34.3% (active) | -8.99% (active)
COc1ccccc1N1CCN(C(CNS(=O)(=O)c2ccc(Cl)cc2)c2cccnc2)CC1 (stereo not given) | 90.8% | 111% | 111% | 103% | 104% | 56.7% | 55.5% | 46.7% | 49.5%
CN(C)CCNc1cc(-c2ccccc2)nc2ccccc12 | -88.5% (active) | -94.2% (active) | -68% (active) | -27.5% (active) | -36.1% (active) | 52.4% | -9.11% (active) | 0.855% (active) | -23.1% (active)
O=S1(=O)CCN(Cc2ccccc2)CC1 | 101% | 103% | 94.3% | 97% | 89.1% | 75.9% | 98.1% | 105% | 87.3%
